Several values for one entry are separate records, joined by “and”; a condition that tells them apart may be missing. Identical values can stand only once. Inconclusive results are not listed. Some structures have more than one record in an assay (separate samples or runs), and their calls can disagree. Activity calls are given as the source filed them. How the source made its calls, unless noted: active means hit-call score of the fitted dose curve at least 0.9, where 1 is the maximum; inactive means score below 0.9.
Key:
[1] = read-out: Collagen I, COL1A1 (gene 1277); test: BSK_MyoF_CollagenI: BioMAP Diversity Plus: MyoF Assay for Collagen I Biomarker Activity (AID 2284238); settings: primary human lung fibroblasts
Summary of the method: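 Primary human lung fibroblasts (MyoF system) treated 24 h; Collagen I quantified by ELISA and fitted in positive direction against DMSO. Parallel SRB total-protein staining assessed overt cytotoxicity.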

[2] = read-out: Collagen III, COL3A1 (gene 1281); test: BSK_MyoF_CollagenIII: BioMAP Diversity Plus: MyoF Assay for Collagen III Biomarker Activity (AID 2284239); settings: primary human lung fibroblasts
Summary of the method: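 Primary human lung fibroblasts (BioMAP MyoF system) exposed 24 h. Collagen III measured by ELISA; positive-direction fit relative to DMSO.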

[3] = CCTE_Mundy_HCI_hNP1_Casp3_7: CCTE's Caspase-Glo 3/7 Assay in human neuroprogenitor cells for Apoptosis, Mundy Lab (AID 2284240)
Summary of the method: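 Neuroepithelial-lineage stem cells from WA09 embryonic cells were treated with chemicals after 40–44 h of culture. Twenty-four hours later, caspase-3/7 activation was detected luminescently after a 30 min room-temperature reagent step, with DMSO as baseline.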

[4] = CCTE_Mundy_HCI_hNP1_CellTiter: CCTE's Cell Titer-Glo 2 Assay in human neuroprogenitor cells for Viability, Mundy Lab (AID 2284241; active means hit-call score of the fitted dose curve at least 0.9, where 1 is the maximum)
Summary of the method: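 Measures ATP content in human neural progenitors derived from WA09 embryonic cells. Read-out at 26.5 hours after dosing, with DMSO serving as the negative control and baseline.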

[5] = read-out: Interleukin 17F (IL17F), IL17F (gene 112744); test: BSK_BT_xIL17F: BioMAP Diversity Plus: BT Assay for Interleukin 17F (IL17F) Biomarker Activity (AID 2284243); settings: primary human B cells with PBMC
Summary of the method: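 Human PBMC co-cultured with B cells, compound exposure 24 h; secreted IL-17F quantified by Luminex xMAP, referenced to DMSO control. PBMC viability measured in parallel by Alamar Blue reduction.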

[6] = read-out: Actin alpha 1 (ACTA1), ACTA1 (gene 58); test: BSK_MyoF_ACTA1: BioMAP Diversity Plus: MyoF Assay for Actin alpha 1 (ACTA1) Biomarker Activity (AID 2284244); settings: primary human lung fibroblasts
Summary of the method: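 Measured by ELISA: alpha-smooth muscle actin in human primary lung fibroblasts 24 h after dosing, with DMSO as baseline and upward signal change as the fitted direction.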

[7] = read-out: Interleukin 2 (IL2), IL2 (gene 3558); test: BSK_BT_xIL2: BioMAP Diversity Plus: BT Assay for Interleukin 2 (IL2) Biomarker Activity (AID 2284245); settings: primary human B cells with PBMC
Summary of the method: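 Secreted interleukin-2 from human B cell/PBMC co-cultures, measured 24 h post-dosing by Luminex multiplex immunoassay. Upward-direction curve fitting against DMSO baseline.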

[8] = read-out: Collagen IV, COL4A1 (gene 1282); test: BSK_MyoF_CollagenIV: BioMAP Diversity Plus: MyoF Assay for Collagen IV Biomarker Activity (AID 2284247); settings: primary human lung fibroblasts
Summary of the method: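 Activity is scored as a signal increase over DMSO in an ELISA for Collagen IV, measured on human lung fibroblasts at 24 h after chemical treatment. Cytotoxicity is checked in parallel cultures by sulforhodamine B total-protein staining.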

[9] = read-out: Monokine induced gamma interferon (MIG), CXCL9 (gene 4283); test: BSK_KF3CT_MIG: BioMAP Diversity Plus: KF3CT Assay for Monokine induced gamma interferon (MIG) Biomarker Activity (AID 2284248); settings: primary human keratinocytes with fibroblasts
Summary of the method: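 Human keratinocyte–foreskin fibroblast co-culture; MIG measured by ELISA 24 h after chemical dosing, fitted upward versus DMSO. Cytotoxicity was assessed in parallel cultures by SRB total-protein staining read at 560 nm.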

[10] = read-out: Collagen I, COL1A1 (gene 1277); test: BSK_hDFCGF_CollagenI: BioMAP Diversity Plus: hDFCGF Assay for Collagen I Biomarker Activity (AID 2284250); settings: primary human foreskin fibroblasts
Summary of the method: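 Cells were primary human foreskin fibroblasts treated for 24 h. Collagen I levels were then determined by ELISA and compared against DMSO controls.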

[11] = read-out: Interferon-inducible T-cell alpha chemoattractant (ITAC), CXCL11 (gene 6373); test: BSK_hDFCGF_ITAC: BioMAP Diversity Plus: hDFCGF Assay for Interferon-inducible T-cell alpha chemoattractant (ITAC) Biomarker Activity (AID 2284251); settings: primary human foreskin fibroblasts
Summary of the method: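 ELISA readout of I-TAC after 24 h chemical exposure; human dermal foreskin fibroblast primary cells. Positive-direction fitting vs DMSO baseline. Parallel SRB total-protein staining (0.1% SRB after 10% TCA fixation, 560 nm) flags cytotoxicity.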

[12] = read-out: Plasminogen activator inhibitor-1 (PAI1), SERPINE1 (gene 5054); test: BSK_KF3CT_PAI1: BioMAP Diversity Plus: KF3CT Assay for Plasminogen activator inhibitor-1 (PAI1) Biomarker Activity (AID 2284252); settings: primary human keratinocytes with fibroblasts
Summary of the method: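 Signal is PAI-1 detected by ELISA in a human skin-derived keratinocyte/fibroblast co-culture, 24 h after dosing; DMSO served as negative control and baseline.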

[13] = read-out: Monocyte Chemoattractant Protein-1 (MCP1), CCL2 (gene 6347); test: BSK_IMphg_MCP1: BioMAP Diversity Plus: IMphg Assay for Monocyte Chemoattractant Protein-1 (MCP1) Biomarker Activity (AID 2284253); settings: primary human endothelial cells with macrophages
Summary of the method: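 Human venular endothelial cells co-cultured with macrophages; MCP-1 measured by ELISA 24 hours post-dose and fitted against DMSO. Cytotoxicity monitored by SRB total-protein staining in parallel cultures.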

[14] = read-out: Interleukin-8 (IL8), CXCL8 (gene 3576); test: BSK_KF3CT_IL8: BioMAP Diversity Plus: KF3CT Assay for Interleukin-8 (IL8) Biomarker Activity (AID 2284254); settings: primary human keratinocytes with fibroblasts
Summary of the method: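 Human keratinocyte/foreskin fibroblast co-culture dosed 24 h; IL-8 measured by ELISA relative to DMSO. Parallel cultures stained with SRB for total protein to flag cytotoxicity.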

[15] = read-out: Plasminogen activator inhibitor-1 (PAI1), SERPINE1 (gene 5054); test: BSK_MyoF_PAI1: BioMAP Diversity Plus: MyoF Assay for Plasminogen activator inhibitor-1 (PAI1) Biomarker Activity (AID 2284256); settings: primary human lung fibroblasts;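 on outcome: PAI-1 read 24 h after compound addition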
Summary of the method: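 Primary human lung fibroblasts treated with chemical for 24 h; PAI-1 levels quantified by ELISA relative to DMSO. Cytotoxicity was assessed in parallel cultures by SRB total-protein staining (0.1% SRB after 10% TCA fixation, 560 nm).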

CD69, CD69 (gene 969) = test: BSK_IMphg_CD69: BioMAP Diversity Plus: IMphg Assay for CD69 Biomarker Activity (AID 2284257); settings: primary human endothelial cells with macrophages
Summary of the method: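 Human venular endothelial cells co-cultured with macrophages; CD69 quantified by ELISA 24 h after compound addition. Activity fitted in the positive direction relative to DMSO baseline; cytotoxicity tracked in parallel cultures via SRB total-protein staining.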

[16] = read-out: Basic fibroblast growth factor (bFGF), FGF2 (gene 2247); test: BSK_MyoF_bFGF: BioMAP Diversity Plus: MyoF Assay for Basic fibroblast growth factor (bFGF) Biomarker Activity (AID 2284246); settings: primary human lung fibroblasts
Summary of the method: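 In this multiplexed cell system, lung fibroblasts (human primary) receive test chemical for 24 h before ELISA detection of bFGF; DMSO defines baseline and the analysis direction is positive.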

[17] = read-out: Vascular cell adhesion molecule 1 (VCAM1), VCAM1 (gene 7412); test: BSK_BF4T_VCAM1: BioMAP Diversity Plus: BF4T Assay for Vascular cell adhesion molecule 1 (VCAM1) Biomarker Activity (AID 2284249); settings: primary human bronchial epithelial cells with fibroblasts
Summary of the method: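 Human bronchial epithelial cell and dermal fibroblast co-culture exposed 24 h. VCAM-1 measured by ELISA; parallel SRB total-protein staining for cytotoxicity. Fitted in positive direction relative to DMSO.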

O=C(O)C(F)(F)C(F)(F)C(F)(F)OC(F)(F)F
outcome [1]: inactive | outcome [2]: inactive | outcome [3]: inactive | outcome [4]: inactive | outcome [5]: inactive | outcome [6]: inactive | outcome [7]: inactive | outcome [8]: inactive | outcome [9]: inactive | outcome [10]: inactive | outcome [11]: inactive | outcome [12]: inactive | outcome [13]: inactive | outcome [14]: inactive | outcome [15]: inactive | outcome (CD69, CD69 (gene 969)): inactive

O=C(F)C1(F)C(F)(F)C(F)(F)C(F)(F)C(F)(F)C1(F)F
outcome [1]: inactive | outcome [2]: inactive | outcome [3]: inactive | outcome [4]: inactive | outcome [5]: inactive | outcome [6]: inactive | outcome [7]: inactive | outcome [8]: inactive | outcome [9]: inactive | outcome [10]: inactive | outcome [11]: inactive | outcome [12]: inactive | outcome [13]: inactive | outcome [14]: inactive | outcome [15]: inactive | outcome (CD69, CD69 (gene 969)): inactive

C=C(C)C(=O)OCC(F)(F)C(F)(F)C(F)(F)C(F)F
outcome [1]: inactive | outcome [2]: inactive | AC50 [5]: 22.9 µM (active) | outcome [5]: inactive | AC50 [6]: 14.4 µM (active) | outcome [6]: inactive | outcome [7]: inactive | outcome [8]: inactive | outcome [9]: inactive | outcome [10]: inactive | AC50 [11]: 7.82 µM (active) | outcome [11]: inactive | outcome [12]: inactive | outcome [13]: inactive | outcome [14]: inactive | AC50 [15]: 0.222 µM (active) | outcome [15]: inactive | outcome (CD69, CD69 (gene 969)): inactive

C=CC(=O)OCCC(F)(F)C(F)(F)C(F)(F)C(F)(F)F
outcome [1]: inactive | outcome [2]: inactive | AC50 [5]: 20.1 µM (active) and 14.3 µM (active) | outcome [6]: inactive | AC50 [7]: 46.6 µM (active) and 48 µM (active) | outcome [16]: inactive | outcome [8]: inactive | outcome [9]: inactive | outcome [10]: inactive | AC50 [11]: 25 µM (active) and 21.5 µM (active) | outcome [12]: inactive | outcome [13]: inactive | outcome [14]: inactive | outcome [15]: inactive | outcome (CD69, CD69 (gene 969)): inactive

NC(=O)C(F)(F)C(F)(F)C(F)(F)C(F)(F)C(N)=O
outcome [1]: inactive | outcome [2]: inactive | outcome [3]: inactive | outcome [5]: inactive | outcome [6]: inactive | outcome [7]: inactive | outcome [16]: inactive | outcome [8]: inactive | outcome [9]: inactive | outcome [17]: inactive | outcome [10]: inactive | outcome [11]: inactive | outcome [12]: inactive | outcome [13]: inactive | outcome [14]: inactive | outcome [15]: inactive | outcome (CD69, CD69 (gene 969)): inactive

O=C(O)C(F)(F)C(F)(F)C(F)(F)C(F)(F)C(F)(F)C(F)(F)C(F)F
outcome [1]: inactive | outcome [2]: inactive | outcome [5]: inactive | AC50 [6]: 0.232 µM (active) | outcome [6]: inactive | outcome [7]: inactive | outcome [16]: inactive | outcome [8]: inactive | outcome [9]: inactive | outcome [10]: inactive | AC50 [11]: 0.577 µM (active) | outcome [11]: inactive | outcome [12]: inactive | outcome [13]: inactive | AC50 [14]: 17.2 µM (active) | outcome [14]: inactive | outcome [15]: inactive | outcome (CD69, CD69 (gene 969)): inactive
